Source: PubChem
TRHR ag: agonists of human TRH receptor; activation, % at 2 µM; P34981; TRHR cells, calcium flux fluo-8, FDSS agonist mode; actives 0.18% (n = 360,000); AID 493084
Target sequence (P34981 whole entry, looked up): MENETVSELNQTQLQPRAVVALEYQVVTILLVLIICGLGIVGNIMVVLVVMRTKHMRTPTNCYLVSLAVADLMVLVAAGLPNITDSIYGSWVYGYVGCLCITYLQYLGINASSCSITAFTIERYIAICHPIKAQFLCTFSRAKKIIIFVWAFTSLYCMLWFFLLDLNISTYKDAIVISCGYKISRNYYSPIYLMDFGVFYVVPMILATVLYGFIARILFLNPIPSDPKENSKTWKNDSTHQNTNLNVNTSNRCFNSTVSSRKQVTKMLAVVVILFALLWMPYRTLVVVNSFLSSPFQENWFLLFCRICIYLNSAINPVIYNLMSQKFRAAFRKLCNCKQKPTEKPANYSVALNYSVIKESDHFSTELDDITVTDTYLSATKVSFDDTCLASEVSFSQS
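Steps: seed TRHR cells overnight; add fluo-8 no-wash Ca dye, RT 30 min–1.5 h; record 10 s baseline; pin-transfer compounds; monitor fluorescence 1 cycle/s for the agonist window. Calcium increases flag candidate agonists.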
D1 antagonist: antagonists of human D1 dopamine receptor; activity change, negative = inhibition, % at 10 µM; AID 504652; actives 3.2% (n = 360,000); HEK293 TREx D1 cells, calcium flux, dopamine EC80; active compounds read low; in the data active = activity change below about -30%
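Tetracycline-induced HEK293 T-REx cells with force-coupled D1 receptor were loaded with a no-wash calcium dye. Compound was added after a 10 s baseline and read kinetically for 180 s; EC80 dopamine was then added and calcium flux followed another 180 s.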
GRP78 ERSR act: inducers of ER stress response in human glioma cells. U87-MG GRP78 promoter luciferase reporter, 16 h. Potency, µM, most hits filed as activators. actives 0.02% (n = 420,000); active = well fitted activation curve with a large enough effect; note: series mostly up to about 76 µM; nearly all actives have a fitted effect of over 35% in size
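Stably transfected U87-MG glioma cells carrying a GRP78-based luciferase sensor; 16 h compound incubation. Luminescence end-point read 10 min after Bright-Glo addition at room temperature.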
TRHR PAM: TRH receptor (human) allosteric enhancement | P34981 | TRHR cells, fluo-8 calcium fluorescence, EC20 TRH enhancement | actives 0.66% (n = 360,000) | enhancement, % at 2 µM; in the data active = enhancement above about 30%
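TRHR-expressing cells loaded with fluo-8 calcium dye were read kinetically (ex 480/em 530) during compound addition, then stimulated with an EC20 of TRH (10 nM final). Enhancement of the Gq-mediated intracellular calcium response was scored.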
D1 potentiator: human D1 dopamine receptor positive modulation | P21728 | HEK293 TREx D1 cells, calcium flux, dopamine EC20 potentiation | potentiation, % at 10 µM | actives 0.036% (n = 360,000); in the data active = potentiation above about 30%
D1 ag: activates the human D1 dopamine receptor | P21728 | HEK293 T-REx D1 cells, calcium flux, agonist mode | activation, % at 2 µM | actives 1% (n = 360,000)
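Tetracycline-induced HEK293 TREx D1 cells, force-coupled to calcium signalling, were dye-loaded with a no-wash calcium kit. Compound was pin-added after a 10 s baseline. Fluorescence was read kinetically at 1 cycle/s for 180 s, with calcium rises flagged as agonism.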
Large screens that a line does not name were inactive; ! = not confirmed by another sample. Compounds with a hit are over-represented: about 4% of the library has one in this group of screens. Cut-off read from the data, not from the text of the source, unless noted: active = activation above about 30%; inactive = the rest.

OC1(c2cccnc2)CCN(Cc2ccc3c(c2)CN(Cc2cccc(C(F)(F)F)c2)CCO3)CC1	none (no result: TRHR ag, D1 antagonist, TRHR PAM, D1 potentiator, D1 ag)
CCc1cccc2c(-c3ccccc3)nc(SCC(=O)Nc3ccccc3OC)nc12	none
CCCCN(Cc1ccco1)C(=O)c1cc2c(=O)[nH]c3ccc(C)cc3c2s1	none (no result: D1 potentiator)
COc1ccc(-c2nc3ccccc3nc2-c2ccccc2)cc1	none
COc1ccc(C(=O)N[C@H](C(=O)NCC2CCCCC2)C(C)C)cc1	D1 ag 159.8
Cc1nn(-c2cccc(Cl)c2)c2c1C(c1cccnc1)C(C#N)=C(N)O2 (configuration not stated)	D1 antagonist -36
Cc1cccc(N2CCN(C(=O)c3cc4ccccc4oc3=O)CC2)c1C	D1 antagonist -75.5
CN(C(=O)c1ccc(NC(=O)c2ccco2)cc1)c1ccccc1	none
N/N=C(\Cc1cscn1)c1ccc(O)cc1O	none
Nc1ccc(/C=C/c2ccnc3ccccc23)cc1	none (no result: TRHR ag, D1 antagonist, TRHR PAM, D1 potentiator, D1 ag)
O=S(=O)(c1cccc(F)c1)N1CCN(c2nc(-c3cccs3)nc3ccccc23)CC1	none (no result: TRHR ag, D1 antagonist, TRHR PAM, D1 potentiator, D1 ag)
CCOc1ccc(CCNC(=O)CSc2nc3ncc(Cl)cc3[nH]2)cc1OCC	none
Cc1ccccc1N/C(SCc1ccc(Cl)cc1)=C(/C#N)C(=O)NCc1ccco1	none
Cc1ccc(C)c(NC(=O)CSc2ccc(-c3cccs3)nn2)c1	D1 antagonist -81
COCCCNC(=O)CCn1c(=O)c2ccccc2n(CC(=O)Nc2cc(Cl)ccc2OC)c1=O	none
CCSc1nnc(NC(=O)c2cccc(S(=O)(=O)N(C)c3ccccc3)c2)s1	none
CCOC(=O)c1c(C)c(C(=O)NC(C)COC)c(C)n1CC (configuration not stated)	none
O=c1[nH]cc(S(=O)(=O)Nc2ccc3c(c2)OCO3)c(=O)[nH]1	none
CN(CCCc1cnc[nH]1)C(=S)NCCCN(Cc1ccc(Cl)cc1)c1ccc(Br)cn1	none (no result: TRHR ag, D1 antagonist, TRHR PAM, D1 potentiator, D1 ag)
O=C(C1CCN(c2nc(-c3ccccc3)nc3c2CCC3)CC1)N1CCCC1	none (no result: TRHR ag, D1 antagonist, TRHR PAM, D1 potentiator, D1 ag)
COC(=O)C/C=C/C(C)C(OCc1cccc(-c2ccccc2)c1)C1CCCCC1 (configuration not stated)	none (no result: TRHR ag, D1 antagonist, TRHR PAM, D1 potentiator, D1 ag)
Cc1ccc(NC(=S)N2CCC(N(C)CC3CCCO3)CC2)cc1 (configuration not stated)	D1 antagonist -40
COc1cc(CNC(=O)c2ccccc2NC(=O)C2=C(C)OCCS2)cc(OC)c1OC	none
CCCNC(=O)N(C)C[C@H]1Oc2ncc(Br)cc2C(=O)N([C@H](C)CO)C[C@H]1C	none (no result: TRHR ag, D1 antagonist, TRHR PAM, D1 potentiator, D1 ag)
O=C(Cc1csc(-c2ccc(F)cc2)n1)Nc1cccc(S(=O)(=O)NC2=NCCC2)c1	D1 antagonist -30.3
C#CCOCCOCCOCCNc1nc(N2CCN(C(=O)CCCCCCCCCCNC(=O)[C@@H](CCSC)n3cc(CCO)nn3)CC2)nc(N2CCN(C(=O)CCCCCCCCCCNC(=O)[C@H](CO)n3cc(CCCCCN)nn3)CC2)n1	D1 antagonist -39.5
COc1ccc(CNC(=O)CCc2c(C)c3cc4c(C)c(C)oc4cc3oc2=O)cc1	D1 antagonist -36
COCCCNC(=O)CCc1c(C)c2cc3c(C)coc3cc2oc1=O	D1 antagonist -56
Cc1cc(C(=O)OCC(=O)NCc2cccs2)c2ccccc2n1	D1 antagonist -30.5
Cn1c(NC(=O)c2ccccc2Br)cc(=O)n(C)c1=O	none
CCOc1ccc(CCNC(=O)C2CCN(Cc3nc(-c4ccc(OC)c(OC)c4)oc3C)CC2)cc1OCC	none
O=C(NCc1cc(C(F)(F)F)cc(C(F)(F)F)c1)C1CC(c2cccc([N+](=O)[O-])c2)=NO1 (configuration not stated)	D1 antagonist -54
COc1ccc(C(=O)N(C)CCCC2CCCC2)cc1OC1CCN(C(C)C)CC1	D1 antagonist -47, GRP78 ERSR act inconclusive
N#CC1(NC(=O)COC(=O)c2cc(O)c3ccccc3c2O)CCCCC1	D1 antagonist -40
O=C(CSc1nnc(CNC(=O)c2ccc(F)cc2)o1)Nc1nccs1	none
Cc1noc(C)c1COC(=O)c1cccnc1Cl	D1 antagonist -33.7
CCc1cc2c(=O)oc(-c3ccccc3F)nc2s1	TRHR PAM 37
CCn1cc(/C=C/c2cc[n+](C)cc2)c2ccccc21	D1 ag 69.1
CCOC(=O)CCSc1nc2c(c(C(F)(F)F)c1C#N)CCC2	D1 antagonist -38
CCn1cc(C(=O)NCCCN2CCCC(C)C2)c(=O)c2cc(S(=O)(=O)N(C)C3CCCCC3)ccc21 (configuration not stated)	D1 antagonist -78.5!
CC(=O)c1ccc(NC(=O)c2ccc3c(=O)n4c(nc3c2)CCCCC4)cc1	D1 antagonist -44.5
CCCS(=O)(=O)c1nc(S(=O)(=O)c2ccc(Cl)cc2)c(N2CCC(O)CC2)s1	D1 potentiator 52
CCn1ncc(C2=NOC(C(=O)Nc3cnn(C45CC6CC(CC(C6)C4)C5)c3)C2)c1C (configuration not stated)	D1 ag 34
COC(=O)C1=C(C)Nc2ncnn2C1c1ccc(OCc2ccccc2)cc1 (configuration not stated)	D1 antagonist -37.7
Cc1cc(C)n(CCN(C)C(=O)c2cc(COc3c(F)cccc3F)on2)n1	D1 antagonist -50
CCN(CC)CCNC(=O)c1ccc(NC(C)=O)cc1	D1 antagonist -34!
Cc1ccc(C)c(CN2C(=O)C(=O)c3ccccc32)c1	D1 antagonist -31
O=C(COC(=O)c1ccccc1NS(=O)(=O)c1cccs1)NCC12CC3CC(CC(C3)C1)C2	none
O=[N+]([O-])c1ccc(NC(=S)NCCc2ccc(Cl)cc2)cc1	none
O=C(NC1CCN(C(=O)Nc2ccc(F)cc2)CC1)c1ccc(F)cc1	TRHR PAM 39
O=C(Nc1ccc(Cn2cccn2)cc1)c1ccc(COc2ccc(Br)cc2)cc1	none (no result: D1 antagonist)
COc1ccc(-c2noc(-c3ccc(NCc4ccco4)c([N+](=O)[O-])c3)n2)cc1OC	D1 antagonist -41
CSc1ccccc1NC(=O)c1c(Br)cnn1C	D1 antagonist -32.7
Cn1nc(C(F)(F)F)c(CN2CC(C)(C)C2=O)c1N1CCOCC1	D1 antagonist -31
